Reference: PubChem BioAssay AID2685 (National Center for Advancing Translational Sciences (NCATS), 2010)
About 2,100 (0.66%) of roughly 320,000 compounds were called active. Roughly 53% stayed inconclusive and do not appear here. Calls come from the whole dose curve; as a rule, active = well fitted inhibition curve with a large enough effect in the signal ratio, with a control signal flat (not every such curve was filed as active); inconclusive = small, poorly fitted or top-dose-only effect, or effect the other way, or a change in a side signal; inactive = flat fitted curve, though single readings scatter; the % refers to the signal ratio. The sample as a whole holds a higher share of actives than the screen did.

Test: qHTS Assay for Lipid Storage Modulators in Drosophila S3 Cells;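 for cell number change: cells counted by Cell Tracker Red CMTPX staining in the red channel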; for lipid storage change, negative = inhibition: % is set by controls: 0 for no effect and ±100 for the full control effect
Conditions: BODIPY lipid droplet fluorescence, 18-24 h, cells fed with added oleic acid; cell number change: measured here: cell count max response; series mostly up to 46.1 µM; lipid storage change, negative = inhibition: at the top concentration
Procedure, shortened: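 Laser-scanning cytometry quantifies lipid droplet accumulation (500–530 nm total intensity; droplet/cell object ratio) in oleic acid-fed (400 uM added) Drosophila S3 cells treated with a concentration series. 20 uM Triacsin C defined 100% inhibition.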
Potency is the fitted concentration of half-maximal effect.

| Structure (SMILES) | Potency | lipid storage change, negative = inhibition | cell number change [%] | outcome |
| --- | --- | --- | --- | --- |
| O=C(CC1Sc2ccccc2NC1=O)NCc1ccccc1 (stereo unspecified) |  | 9.46% (inactive) | 0.893 |  |
| CCCn1c(C(O)c2ccc(OC)cc2)nc2ccccc21 (stereo unspecified) |  | 0.274% (inactive) | 0.04 |  |
| Cc1onc(-c2c(F)cccc2Cl)c1C(=O)ONC(=O)c1ccccc1 |  | -0.558% (inactive) | 10.6 |  |
| CCc1cccc(OCC(=O)Nc2cc(S(=O)(=O)N3CCOCC3)ccc2N2CCCC2)c1 | 13 µM (active) |  | -12.1 |  |
| O=C(O)CCC(=O)N1N=C(c2ccco2)CC1c1cccs1 (stereo unspecified) |  | -9.03% (inactive) | -1.36 |  |
| Cc1[nH]c(C)c(S(=O)(=O)N(Cc2ccccc2)C(C)(C)C)c1C(=O)N1CCCC1 |  | -19% (inactive) | -27.6 |  |
| CCN(CC)C(=O)C1CCN(S(=O)(=O)c2ccc(-n3cnnn3)cc2)CC1 |  | -3.69% (inactive) | 1.39 |  |
| COc1ccc(-c2cc(C(=O)N3CCOCC3)no2)cc1OC |  | 10.4% (inactive) | -3.96 |  |
| Cc1ccc(NC(=O)CCC(=O)Nc2ccc(C)cc2)cc1 |  |  | -16.8 | inactive |
| O=C(COC(=O)C12CC3CC(CC(C3)C1)C2)Nc1ccc2[nH]c(=O)[nH]c2c1 |  |  |  | inactive |
| Cc1cccc([C@@H]2[C@@H]3C(=O)N(Cc4ccccc4)C(=O)[C@@H]3[C@]3(Cc4ccccc4)C(=O)N(c4ccc(C(F)(F)F)cc4)C(=O)N23)c1 |  | 21.6% (inactive) | 5.02 |  |
| O=C(OCCOCCN=C1NS(=O)(=O)c2ccccc21)c1ccc(F)cc1 | 1.64 µM (active) |  | 13.2 |  |
| O=C(NCC1CCCO1)c1ccc(NC(=O)c2ccc([N+](=O)[O-])cc2)cc1 (stereo unspecified) |  | 5.72% (inactive) | 13.2 |  |
| COc1cccc(C2/C(=C(\O)c3c(C)nc4c(C)cccn34)C(=O)C(=O)N2CCCN(C)C)c1 (stereo unspecified) |  | 6.42% (inactive) | -2.27 |  |
| O=C(/C=C/c1cccs1)c1cc(Cl)ccc1O |  |  | 3.94 | inactive |
| O=C(c1cc(COc2ccccc2)on1)N1CCCC(OCc2cccnc2)C1 (stereo unspecified) | 1.03 µM (active) |  |  |  |
| O=C(CN1C(=O)c2cccnc2Oc2ccc(Cl)cc21)Nc1ccccc1F |  | -6.56% (inactive) | -28 |  |
| O=C(CCl)Nc1ccc(N=Nc2ccccc2)cc1 | 5.8 µM (active) |  | -14.8 |  |
| CN1CCCN(C(=O)c2ccccc2Cl)CC1 |  | -22.4% (inactive) | -6.61 |  |
| CCOC(=O)C1=C(N)N2C(=O)C(C)SC2=C(C(=O)OC)C1c1ccccc1OC (stereo unspecified) |  | -49.1% (inactive) | -22.7 |  |
| COc1ccc(CCNC(=O)COC(=O)c2cnc(C)cn2)cc1OC |  | 1.54% (inactive) | 5.11 |  |

| Structure (SMILES) | Potency | lipid storage change, negative = inhibition | cell number change [%] | outcome |
| --- | --- | --- | --- | --- |
| O=C(COc1nsnc1N1CCOCC1)Nc1ccc(Cl)cc1 |  | -10.2% (inactive) | -7.64 |  |
| O=C(NCCO)C(=O)Nc1cc2c3c(c1)CCN3C(=O)CC2 |  |  | -29 | inactive |
| O=C(Nc1cccc(C(F)(F)F)c1)Oc1ccc(Cl)c2cccnc12 | 8.2 µM (active) |  | -22.5 |  |
| Cn1c(=O)c2sccc2n2c(CCCC(=O)Nc3ccc(F)cc3F)nnc12 | 9.2 µM (active) |  | -23.8 |  |
| CC1(C)CC2CC(C)(CN2S(=O)(=O)c2ccc(C(=O)Nc3ccc(Cl)c(S(=O)(=O)N4CCOCC4)c3)cc2)C1 (stereo unspecified) | 5.8 µM (active) |  |  |  |
| O=C(Nc1cccc(Br)c1)c1ccc(CSc2ccccc2)cc1 |  | -18.6% (inactive) | -13.3 |  |
| COCc1cc(C)nc(SCC[N+](C)(C)CC(=O)c2ccc(Br)cc2)c1C#N |  | 0.0033% (inactive) |  |  |
| CC(C)N(Cc1nnc(-c2ccc(Cl)cc2)o1)C(=O)c1cc2ccccc2o1 |  | 11.5% (inactive) | -8.15 |  |
| O=C(CN1C(=O)NC2(CCCC2)C1=O)Nc1ccccc1F |  |  | -18 | inactive |
| COc1ccccc1NNC(=O)c1cc(C(C)(C)C)nn1Cc1ccccc1 |  | 3.58% (inactive) | 13.3 |  |
| Cc1ccc(S(=O)(=O)CCc2nc3ccccc3s2)cc1C | 18.4 µM (active) |  | 19.6 |  |
| Cc1cc(C)c(OCC(=O)Nc2ccc(S(=O)(=O)N3CCOCC3)cc2)c(C)c1 | 2.31 µM (active) |  | 10.8 |  |
| Cc1ccc(S(=O)(=O)N/N=C/c2ccc3nccnc3c2)cc1 |  |  | -5.68 | inactive |
| Cc1ccc(C2=NC3(CCCC3)NC2=S)cc1 |  | 6.56% [at 9.22 µM] (inactive) | 8.14 |  |
| NS(=O)(=O)c1ccc(CCNC(=O)c2ccc3c(c2)OCCO3)cc1 |  | -3.84% (inactive) | 12.5 |  |
| CCOC(=O)CN1NC2(CCCCCCC2)NC1=S |  | 17% (inactive) | 26.5 |  |
| O=C1/C(=C/c2cccs2)COc2ccccc21 |  |  | -6.21 | inactive |
| CCOC(=O)NC(=O)CSc1cc(C)c2cc(C)cc(C)c2n1 |  | 4.15% (inactive) | -6.06 |  |
| COc1ccc(CNc2nc(-c3ccccc3)nc3ccccc23)cc1OC |  |  | -4.67 | inactive |
| Nc1ccc2c(c1)C/C(=C/c1ccco1)C2=O |  |  |  | inactive |
| CCOC(=O)c1[nH]ncc1CN1CCCC(C(=O)c2ccc(SC)cc2)C1 (stereo unspecified) |  |  | 0.969 | inactive |

| Structure (SMILES) | Potency | lipid storage change, negative = inhibition | cell number change [%] | outcome |
| --- | --- | --- | --- | --- |
| CC(C)C(NS(=O)(=O)c1ccc2c3c(cccc13)C(=O)N2)C(=O)O (stereo unspecified) |  |  | 15.8 | inactive |
| CCO[C@H]1OC(C(=O)N2CCCCCCC2)=C[C@@H](c2ccccc2)[C@@H]1CCCO |  | -17.1% (inactive) | -2.78 |  |
| Cn1c(C(=O)NCCC2=CCCCC2)cc2c(=O)n3ccccc3nc21 |  |  |  | inactive |
| O=S(=O)(NC1CC1)c1ccc(S(=O)(=O)N2CCN3CCCC3C2)cc1 (stereo unspecified) |  | -25.1% (inactive) | -22 |  |
| COc1ccccc1NC(=O)N1CCCC(CNC(=O)c2ccccc2Cl)C1 (stereo unspecified) |  |  | 21.5 | inactive |
| CCCCCOc1ccc(/C=C/C(=O)NCCc2nc3ccccc3[nH]2)cc1OC | 13 µM (active) |  | -28.6 |  |
| O=C1NC2(CCCCCCC2)C(=O)N1Cc1ccc(F)cc1 |  | -10.4% (inactive) | 7.12 |  |
| C/C=C/C(=O)N1CC2(CC(c3cccc(NC(=O)CCCCC)c3)=NO2)C[C@H]1C(N)=O (stereo partly specified) |  | 5.76% (inactive) | 7.84 |  |
| CCN(CC)C1CCN(Cc2cn[nH]c2-c2ccc(OC)c(F)c2)C1 (stereo unspecified) |  | 5.24% (inactive) | 7.18 |  |
| O=C(O)C1CCCN1C(=O)Oc1ccccc1 (stereo unspecified) | 23.1 µM (active) |  | 0.79 |  |
| Cc1ccc2c(CC(=O)OCc3cc(=O)n4c(n3)sc3ccccc34)coc2c1 |  | 6.89% (inactive) | -0.183 |  |
| CCN(C(=O)c1ccccc1Cl)c1ccccc1 | 23.1 µM (active) |  |  |  |
| O=C1CSC(c2ccccc2)N1CC(O)c1ccc([N+](=O)[O-])cc1 (stereo unspecified) |  | 4.81% (inactive) | 14 |  |
| Cn1c(=O)c2c(nc(NCc3ccco3)n2CCc2ccccc2)n(C)c1=O | 11.6 µM (active) |  | -22.9 |  |
| Cc1cccc(-c2noc(CN(C(=O)C34CC5CC(CC(C5)C3)C4)C(C)C)n2)c1 |  | 24.8% (inactive) | 15.9 |  |
| NC(=O)Cn1nc([N+](=O)[O-])nc1Oc1ccc(Br)cc1 |  |  | -1.14 | inactive |
| COc1ccc2nc(NC(=O)c3ccco3)sc2c1 |  | -16.9% (inactive) | 9.21 |  |
| Cc1ccccc1N(CC(=O)NC1CCCC1)C(=O)c1csnn1 |  | 0.767% (inactive) | -1.91 |  |
| O=C(O)c1cccc(Oc2ccccc2[N+](=O)[O-])c1 |  |  | -2.25 | inactive |
| COc1cccc(-c2nc3c(c(SCC(=O)N4CCOCC4)n2)Cc2c(CO)cnc(C)c2O3)c1 | 0.651 µM (active) |  |  |  |
